The text below walks through data of PubChem BioAssay AID1851 (National Center for Advancing Translational Sciences (NCATS), 2009).

Broadly, the AC50 is the concentration giving half of the maximal activity seen.

Several values for one entry are separate records, joined by “and”; a condition that tells them apart may be missing. Equal entries are not always repeated. Hit rate of the full screen: of about 16,000 compounds, about 5,100 (32%) were called active. Another 25% or so got no clear call; they are omitted. Calls follow the shape of the dose curve; as a rule, active = well fitted curve in the direction sought with a large enough effect; inconclusive = small, poorly fitted or top-dose-only effect, or effect the other way; inactive = no such curve, though single readings can be large or run the other way. This is one part of the list.
% is scaled to controls: 0 for no effect and ±100 for the full control effect.

The target in this assay is Cytochrome P450 3A4 (Homo sapiens) (UniProt P08684). The assay can be described thus: Cytochrome panel assay with activity outcomes. To be noted: recombinant CYP, pro-luciferin dealkylation, luminescence, p450-cyp3a4; series mostly up to 57.1 µM.
Cytochrome P450 3A4 (Homo sapiens), sequence (P08684 whole entry, looked up): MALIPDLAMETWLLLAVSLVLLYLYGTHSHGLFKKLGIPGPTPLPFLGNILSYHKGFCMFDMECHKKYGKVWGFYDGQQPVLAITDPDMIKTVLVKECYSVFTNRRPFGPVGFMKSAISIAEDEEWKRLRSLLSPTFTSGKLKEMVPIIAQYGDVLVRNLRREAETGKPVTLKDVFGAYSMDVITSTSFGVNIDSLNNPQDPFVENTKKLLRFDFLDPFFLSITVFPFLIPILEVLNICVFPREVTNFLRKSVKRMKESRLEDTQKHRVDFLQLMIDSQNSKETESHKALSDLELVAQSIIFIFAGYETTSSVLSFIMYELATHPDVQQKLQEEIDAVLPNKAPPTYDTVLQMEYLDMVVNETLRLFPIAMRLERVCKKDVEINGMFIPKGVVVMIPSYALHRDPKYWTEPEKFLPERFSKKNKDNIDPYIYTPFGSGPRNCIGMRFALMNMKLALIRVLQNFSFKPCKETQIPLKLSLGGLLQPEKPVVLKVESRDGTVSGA
Consider `N[C@@](CCc1ccccc1)(C(=O)O)c1ccccc1`, for which the activity, negative = inhibition is -0.157% [at 11.4 µM] (inactive). On to `O=C1[C@H]2[C@H]3[C@H](O)[C@H](O)C/C(=N/OCc4ccccc4)[C@@H]3CC[C@@H]2C(=O)N1C[C@@H]1CCCO1`, for which the activity, negative = inhibition is -20.3% [at 11.4 µM] (inactive). For `CC(/C=N\NC(=O)Cn1c(C)nc2ccccc21)=C\c1ccccc1`, the AC50 result is “inactive”. `NS(=O)(=O)c1ccc(N=C2C(=O)Nc3ccccc32)cc1`: the activity, negative = inhibition was -12.5% [at 11.4 µM] (inactive). As to `COC(=O)c1ccc(NC(=O)c2ccccc2)o1`, the activity, negative = inhibition was -12.8% [at 2.29 µM] (inactive). Regarding `Cc1oc(=O)c(NC(=O)c2ccccc2)cc1C(=O)c1ccccc1`, the AC50 is 7.94 µM (active).

For `COCCn1c(=O)c(-c2ccc(OC)cc2)nc2cnc(N3CCOCC3)nc21`, the AC50 entry is “inactive”. For the compound `Cc1[nH]c2ccccc2c1/C=C/c1cc[n+](C)cc1`, the AC50 result is “inactive”. Take `CCC(=O)NC(=S)Nc1ccc(S(=O)(=O)NC(C)=O)cc1`: the activity, negative = inhibition was 18.1% [at 2.29 µM] (inactive). Consider `CC1Cc2ccccc2N1C(=O)Cn1c(=O)cc(O)c2ccccc21` (stereo unspecified), for which the AC50 is 25.1 µM (active). Still for that read-out and setting: the figure for `Cc1noc(NS(=O)(=O)c2ccc(NC(=O)CC34CC5CC(CC(Br)(C5)C3)C4)cc2)c1C` is 6.31 µM (active); for `N#CCCn1c(=O)c(-c2cc(F)cc(F)c2)nc2cnc(Nc3ccccc3)nc21` it is “inactive”. As for `Cc1cnc(CNc2ncncc2-c2cccc(NS(C)(=O)=O)c2)cn1`, the AC50 is 3.16 µM (active).

In the case of `CS(=O)(=O)Nc1cccc(-c2ccc3ncnc(N4CCOCC4)c3c2)c1`, the AC50 was 7.94 µM (active). `Cc1c(NC(=S)/C=C2\N(C)c3ccccc3C2(C)C)c(=O)n(-c2ccccc2)n1C`: the concentration at half-maximal activity (AC50) was 5.62 µM (active). Take `Cc1c(Cl)c([N+](=O)[O-])nn1Cc1ccc(C(=O)N/N=C\c2cc(Cl)ccc2O)o1`: the AC50 was 2.24 µM (active). As for `O=C(CSc1ccccc1)Nc1ccc(N2CCN(c3ccccc3)CC2)c(F)c1`, the activity, negative = inhibition is -8.27% [at 11.4 µM] (inactive). As to `CCOCCCN1C(=O)CN(C2CCCCC2)C(=O)C1c1ccc(OCC)c(OC)c1` (stereo unspecified), the AC50 is 12.6 µM (active).

Consider `CC1(C)CC(=O)C(CCCN2C(=O)c3ccccc3C2=O)C(=O)C1`, for which the AC50 entry was “inactive”. The same measure, in the same setting: the figure for `c1ccc2c(NC3CC3)nc(-c3ccoc3)nc2c1` is 3.98 µM (active). With `O=S(=O)(c1ccccc1)N1CCC2(CCCN(Cc3ccncc3)C2)CC1`, the half-maximal activity concentration (AC50) was 3.98 µM (active).

As to `O=C(CCc1ccccc1)NNC(=O)c1ccco1`, the AC50 entry is “inactive”. Consider `CCCCN1C2=NCCCN2c2ccccc21`, for which the activity, negative = inhibition is 7.3% [at 11.4 µM] (inactive). Turning to `C=C[C@H](N)CCC(=O)O`, the AC50 result is “inactive”.

`COCCn1c(C)cc2c(c1=O)C(c1ccccc1F)C(C#N)=C(N)O2` (stereo unspecified): the AC50 was 5.62 µM (active).

As for `Cn1sc(NC(=O)c2ccccc2Cl)nc1=O`, the AC50 result was “inactive”.

For `CC(C)CN(CC#N)CC(C)C`, the activity, negative = inhibition is -19.3% [at 11.4 µM] (inactive). For the compound `Cc1ncc([N+](=O)[O-])n1CC(C)O` (stereo unspecified), the AC50 entry was “inactive”. As to `CC(C)NC[C@H](O)c1ccc(NS(C)(=O)=O)cc1`, the AC50 result was “inactive”. For `COc1ccc2nccc(C(=O)O)c2c1`, the AC50 entry is “inactive”.

In the case of `COc1ccccc1-c1nc(NC2CC2)c2ccccc2n1`, the AC50 was 12.6 µM (active). As for `Cc1ccccc1NC(=O)c1cnc(Nc2nc3ccccc3s2)nc1C`, the AC50 entry is “inactive”.

Consider `Cc1cc(NC(=O)c2c([N+](=O)[O-])c(C)nn2C)no1`, for which the AC50 result is “inactive”. Regarding `COc1ccc(CC(=O)Nc2cccc(-c3nnc(-c4ccco4)o3)c2)cc1`, the AC50 is 2 µM (active). Still for that read-out and setting: the figure for `COC(=O)c1cc(NC(=O)CC2NC3CCCCC3NC2=O)cc(C(=O)OC)c1` (stereo unspecified) is 28.2 µM (active); for `COc1ccccc1CN1CCCC2(CCN(C(=O)c3cnccn3)CC2)C1` it is 15.8 µM (active). On to `Nc1cc(=O)nc(SCC(=O)Nc2cccc3ccccc23)n1CCc1ccccc1`, for which the AC50 was 0.126 µM (active). Take `COC(=O)C/C=C\[C@@H](C)[C@@H](/C=N\O[C@@H](C)c1cn([C@H]2COC[C@H]2O)nn1)OC`: the activity, negative = inhibition is -29.8% [at 11.4 µM] (inactive).

In the case of `COC(=O)[C@@]1(Cc2ccccc2)[C@H]2c3cc(C(=O)N4CCCC4)n(Cc4ccc(C(F)(F)F)nc4)c3C[C@H]2CN1C(=O)c1ccccc1`, the AC50 was 3.16 µM (active). With `O=C(CNC(=O)/C(=C\c1ccccc1)NC(=O)c1ccc(Br)cc1)OCc1ccccc1`, the concentration at half-maximal activity (AC50) was 0.2 µM (active). As for `Oc1ccc(-c2[nH]ncc2-c2ccc(Cl)cc2)c(O)c1`, the AC50 is 0.562 µM (active).

Consider `CC(C)=NNc1ncnc2nc[nH]c12`, for which the activity, negative = inhibition is 4.57% [at 11.4 µM] (inactive). Consider `O=C1CN=C(Nc2ccccc2)N1Cc1cccs1`, for which the activity, negative = inhibition is -6.15% [at 2.29 µM] (inactive). With `CC(C)(CC(=O)Nc1ccccc1)C(=O)O`, the activity, negative = inhibition was -5.79% [at 11.4 µM] (inactive). As to `NC(=O)NCc1ccc(Cl)cc1`, the activity, negative = inhibition is 4.51% [at 11.4 µM] (inactive). With `C[C@@H](c1ccccc1)N1C(=O)[C@H]2[C@H]3[C@H](O)[C@H](O)C/C(=N/OC[C@@H](O)COCc4ccco4)[C@H]3CC[C@@H]2C1=O`, the AC50 is 3.98 µM (active). In the case of `Cc1ccc(O)c(C(=O)c2cc(C#N)c(=O)n(-c3c(C)n(C)n(-c4ccccc4)c3=O)c2)c1`, the half-maximal activity concentration (AC50) was 5.62 µM (active). As to `CCOC(=O)CCc1c(C)nc2ncnn2c1C`, the AC50 entry was “inactive”.

For the compound `COc1cccc(CN2C(=O)N(C(C)C)C(N(O)C(=O)NC(C)C)C2(C)C)c1OC` (stereo unspecified), the activity, negative = inhibition is -12.5% [at 2.29 µM] (inactive).

In the case of `COCCn1c(=O)c(C)nc2cnc(N3CCNCC3)nc21`, the AC50 result is “inactive”. Turning to `CCCN(CCC)C(=O)[C@@H](CCC(=O)O)NC(=O)c1ccccc1`, the AC50 entry is “inactive”.

On to `COc1ccc(OC)c2[nH]c(=O)c(CCNC(=O)C3CCCCC3)cc12`, for which the AC50 is 8.91 µM (active). On to `Cn1c(=O)c2[nH]c(CCCCc3nc4c([nH]3)c(=O)n(C)c(=S)n4C)nc2n(C)c1=S`, for which the AC50 is 1.26 µM (active).

Take `c1ccc(C(c2ccccc2)N2CC[C@@]3(CCCNC3)C2)cc1`: the AC50 was 7.94 µM (active). On the same count and under the same terms, as for `CNC(=S)N1N=C(c2ccc(OC)cc2)CC1c1ccc(N(C)C)cc1` (stereo unspecified), the figure is 3.98 µM (active). Take `COc1ccc(NC(=O)N2CCCC3(CCN(C(=O)c4csnn4)CC3)C2)cc1`: the AC50 was 15.8 µM (active).

On to `CCN1CCN(c2cc(=O)n(-c3cc(Cl)ccc3C)c(=O)[nH]2)CC1`, for which the AC50 entry is “inactive”. Consider `O=C(c1cnccn1)N1CCC2(CC1)CN(Cc1nccs1)C2`, for which the AC50 result was “inactive”. In the case of `Cc1cc([N+](=O)[O-])c(C)c(Br)c1C`, the activity, negative = inhibition is -7.05% [at 11.4 µM] (inactive). Turning to `COC(=O)[C@@]1(Cc2ccc(F)cc2)[C@H]2c3cc(C(=O)N(C)C)n(Cc4ccc(C)c(F)c4F)c3C[C@H]2CN1C(=O)c1ccccc1`, the AC50 is 0.794 µM (active). Still for that read-out and setting: as for `O=C(CCc1ccc(O)cc1)c1c(O)cc(O)cc1O`, the figure is 10 µM (active); as for `Cc1nc(NS(=O)(=O)c2ccccc2C)c2c3c(sc2n1)CCC3`, 8.91 µM (active). With `CCOc1ccc(OCC)c(-c2c(=O)n(OCc3ccccc3C(=O)OC)c3ccccc3[n+]2[O-])c1`, the AC50 was 14.1 µM (active). Consider `CCn1ccc(C(=O)NC2=C(C#N)CCC2)n1`, for which the AC50 result was “inactive”. Turning to `COc1ccccc1NC(=O)COC(=O)c1ccc(S(=O)(=O)NCc2ccco2)cc1`, the half-maximal activity concentration (AC50) was 28.2 µM (active). On to `COc1ccc(C2C(=O)N(C3CCCCCC3)CC(=O)N2Cc2ccccc2)cc1OC` (stereo unspecified), for which the AC50 is 4.47 µM (active). For `O=C(CSc1n[nH]c(-c2ccccc2O)n1)N1CCCc2ccccc21`, the AC50 was 3.16 µM (active). In the case of `COCCNc1ncnc2ccc(-c3ccccc3OC)cc12`, the AC50 was 15.8 µM (active). Consider `CCOC(=S)NC(=O)c1sc2ccccc2c1Cl`, for which the AC50 result is “inactive”. On to `CO[C@@H]1COC(=O)C/C=C\[C@H](C)[C@H](OC)COC(=O)[C@H]2CCCN2C(=O)C/C=C\[C@H]1C`, for which the activity, negative = inhibition was -14.8% [at 11.4 µM] (inactive).

As to `Cc1ccc(NC(=O)c2sccc2SCc2cccc(C(F)(F)F)c2)cc1`, the AC50 was 1 µM (active). Same read-out and setting: as for `N=C(N)N1CCc2ccccc2C1`, the entry is “inactive”.

Take `Cc1cccc(CNc2ncncc2-c2cccc(NS(C)(=O)=O)c2)c1`: the AC50 was 0.158 µM (active). The same measure, in the same setting: the entry for `COCCCNC(=O)/C=C/c1cccc(Cl)c1` is “inactive”; for `O=C(c1ccc(Br)cc1)c1cc([N+](=O)[O-])ccc1N1CCCCC1` it is 3.55 µM (active). Turning to `CC(=O)OC[C@@H]1O[C@H](C/C=N\OC[C@@H](C)[C@H](OCc2ccccc2)C(C)C)C=C[C@@H]1OC(C)=O`, the activity, negative = inhibition was -18.2% [at 11.4 µM] (inactive). The same measure, in the same setting: as for `O=C(O)CC[P+](c1ccccc1)(c1ccccc1)c1ccccc1`, the figure is 9.68% [at 11.4 µM] (inactive). For `FC(F)(F)c1ccccc1-c1nc(NC2CCNCC2)c2ccccc2n1`, the AC50 entry is “inactive”. Same read-out and setting: the figure for `CCOC(=O)C(=CNc1cccc(C)c1C)C(=O)OCC` is 15.8 µM (active). Consider `COCCNc1nc(-c2cccc(NS(C)(=O)=O)c2)nc2ccccc12`, for which the AC50 was 12.6 µM (active). Consider `COc1ccc(C)cc1NC(=O)CCC(=O)Nc1nnc(C(F)(F)F)s1`, for which the AC50 result is “inactive”. Turning to `Cc1ncsc1C(=O)N1N=C2/C(=C/c3ccccc3)CCCC2C1c1ccccc1` (stereo unspecified), the AC50 was 5.01 µM (active).

On to `O=C1C[C@@H](O)[C@@H](O)[C@H]2[C@@H]3C(=O)N(C[C@@H]4CCCO4)C(=O)[C@@H]3CC[C@H]12`, for which the activity, negative = inhibition is 9.5% [at 11.4 µM] (inactive) and -5.79% [at 11.4 µM] (inactive). Same read-out and setting: as for `O=C(O)CC1(CC(=O)O)Nc2ccccc2SC1=O`, the figure is -8.21% [at 11.4 µM] (inactive). As for `C=CCNCCCCOc1c(Cl)cc(C)cc1Br`, the AC50 was 14.1 µM (active). Still for that read-out and setting: the figure for `C/C(=N\NC(=O)c1ccc(Cl)cc1)c1cccc(NC(=O)C(C)C)c1` is 15.8 µM (active); for `CC(C)Oc1ccc(C(=O)Nc2ccc(NC(=O)c3ccco3)c(Cl)c2)cc1` it is “inactive”. Take `CCOC(=O)COc1c(OC)cc(Cl)cc1C1Nc2ccccc2C(=O)N1c1ccc(F)cc1` (stereo unspecified): the AC50 entry is “inactive”.

For the compound `FC(F)(F)c1ccccc1-c1nc(Nc2ccncc2)c2ccccc2n1`, the AC50 was 0.631 µM (active). As for `CNc1cc(N2CCCCCC2)ccc1[N+](=O)[O-]`, the activity, negative = inhibition is -20.1% [at 2.29 µM] (inactive). As to `O=[N+]([O-])c1ccc(N/N=C\c2cccn2-c2ccccc2)nc1`, the activity, negative = inhibition was 0.811% [at 2.29 µM] (inactive). Turning to `NCc1ccc(C(=O)O)cc1`, the activity, negative = inhibition was -14.2% [at 11.4 µM] (inactive). In the case of `NCCNC(=O)c1ccc(Cl)cc1`, the AC50 result was “inactive”. As for `COc1ccc(Nc2ncc3nc(-c4cccs4)c(=O)n(Cc4cccc(OC)c4)c3n2)cc1`, the AC50 entry is “inactive”.

Consider `CC(O)(CS(=O)(=O)Cc1ccccc1Cl)C(=O)Nc1cccc(C(F)(F)F)c1` (stereo unspecified), for which the AC50 is 2.51 µM (active). Turning to `O=C(c1ccc(COc2ccc(F)cc2)o1)n1cccn1`, the AC50 result was “inactive”.
